Consider 23 molecules from PubChem BioAssay (NCATS).

Test [1] concerns the target Rap guanine nucleotide exchange factor 3 (Homo sapiens) (UniProt O95398). Kind of test: Confirmatory qHTS for antagonist of cAMP-regulated guanine nucleotide exchange factor 3 (EPAC1) (AID 1645880). Note: nearly all actives have a fitted effect of over 55% in size. Note: potency is the fitted concentration of half-maximal effect. Summed up: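 Nucleotide exchange uses 100 nM EPAC1, 250 nM RAP1B-BODIPY-GDP and 50 uM GDP, with compounds in a concentration-titration series. After 5 min at room temperature, fluorescence (480 nm ex/540 nm em) is read every 5 min for 30 min. Data are normalized to control ATA and DMSO.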

The target is the same in test [2]. Kind of test: Confirmatory qHTS for agonist of cAMP-regulated guanine nucleotide exchange factor 3 (EPAC1) (AID 1645881).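 For activation: EPAC1 catalysed release of BODIPY-GDP from Rap1B seen as fluorescence loss; 100% = effect of cAMP agonist control.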 Note: nearly all actives have a fitted effect of over 75% in size. Note: potency is the fitted concentration of half-maximal effect. For orientation: Quantitative high-throughput screening tests each substance at several concentrations.
Test [3] concerns the target Rap guanine nucleotide exchange factor 4 (Homo sapiens) (UniProt Q8WZA2). The test can be described thus: Confirmatory qHTS for agonist of cAMP-regulated guanine nucleotide exchange factor 4 (EPAC2) (AID 1645884). For activation: % is set by controls: 0 for no effect and ±100 for the full control effect.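 Note: nucleotide exchange releases bodipy-GDP from Rap1 and this lowers its fluorescence; nearly all actives have a fitted effect of over 65% in size.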 Note: potency is the fitted concentration of half-maximal effect.
Test [4] has the same target. The test can be described thus: Confirmatory qHTS for antagonist of cAMP-regulated guanine nucleotide exchange factor 4 (EPAC2) (AID 1645885). For activity change, negative = inhibition: % is set by controls: 0 for no effect and ±100 for the full control effect. Note: nearly all actives have a fitted effect of over 25% in size. Note: potency is the fitted concentration of half-maximal effect.
The target in test [5] is Rap guanine nucleotide exchange factor 3 (Homo sapiens) (UniProt O95398). The test can be described thus: Counterscreen qHTS for antagonist of cAMP-regulated guanine nucleotide exchange factor 3 (EPAC1) (AID 1645888).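 Note: fluorescence loss as bound BODIPY-GDP is released from Rap1B; % of control where 0% means no effect.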 The method, boiled down: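 Rap1B–BODIPY-GDP (250 nM) with 50 uM GDP; compounds pin-transferred to 9.74 nM–152 uM final (activator) or from 7.32 nM upwards (inhibitor). Fluorescence Ex/Em 480/540 nm read at 5 and 30 min, then after adding cAMP or buffer, at room temperature.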
Chain of Rap guanine nucleotide exchange factor 3 (Homo sapiens) (O95398 whole entry, looked up): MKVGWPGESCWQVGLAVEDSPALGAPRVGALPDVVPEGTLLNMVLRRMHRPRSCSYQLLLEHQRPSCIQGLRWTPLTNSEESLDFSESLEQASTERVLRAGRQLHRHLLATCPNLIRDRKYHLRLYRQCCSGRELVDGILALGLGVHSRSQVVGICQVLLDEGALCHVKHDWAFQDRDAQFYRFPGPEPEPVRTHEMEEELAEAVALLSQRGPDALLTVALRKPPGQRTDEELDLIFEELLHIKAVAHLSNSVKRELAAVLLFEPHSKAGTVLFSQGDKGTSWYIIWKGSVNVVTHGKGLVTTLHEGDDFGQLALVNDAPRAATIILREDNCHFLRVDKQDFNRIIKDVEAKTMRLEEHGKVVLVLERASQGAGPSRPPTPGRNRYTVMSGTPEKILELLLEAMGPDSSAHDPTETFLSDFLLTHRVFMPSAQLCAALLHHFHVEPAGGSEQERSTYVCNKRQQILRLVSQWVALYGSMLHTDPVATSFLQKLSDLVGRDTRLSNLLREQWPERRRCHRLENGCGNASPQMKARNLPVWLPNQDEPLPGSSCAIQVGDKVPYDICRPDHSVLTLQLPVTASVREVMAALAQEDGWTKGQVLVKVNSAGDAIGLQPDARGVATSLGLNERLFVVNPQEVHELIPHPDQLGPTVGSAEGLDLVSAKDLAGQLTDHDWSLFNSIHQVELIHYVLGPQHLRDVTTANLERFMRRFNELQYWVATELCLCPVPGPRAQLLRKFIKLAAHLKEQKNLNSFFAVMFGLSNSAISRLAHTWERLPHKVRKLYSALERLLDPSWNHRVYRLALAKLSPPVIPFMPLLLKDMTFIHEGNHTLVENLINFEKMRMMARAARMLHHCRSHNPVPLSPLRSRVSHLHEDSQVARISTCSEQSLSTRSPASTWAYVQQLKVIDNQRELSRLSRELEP

Records with an inconclusive call do not appear. Values without a mark were called inactive. The source made the active and inactive calls. Calls come from the whole dose curve; as a rule, active = well fitted curve in the direction sought with a large enough effect; inconclusive = small, poorly fitted or top-dose-only effect, or another doubt; inactive = no such curve, though single readings can be large; an effect the other way counts as inactive or inconclusive.

Chain of Rap guanine nucleotide exchange factor 4 (Homo sapiens) (Q8WZA2 whole entry, looked up): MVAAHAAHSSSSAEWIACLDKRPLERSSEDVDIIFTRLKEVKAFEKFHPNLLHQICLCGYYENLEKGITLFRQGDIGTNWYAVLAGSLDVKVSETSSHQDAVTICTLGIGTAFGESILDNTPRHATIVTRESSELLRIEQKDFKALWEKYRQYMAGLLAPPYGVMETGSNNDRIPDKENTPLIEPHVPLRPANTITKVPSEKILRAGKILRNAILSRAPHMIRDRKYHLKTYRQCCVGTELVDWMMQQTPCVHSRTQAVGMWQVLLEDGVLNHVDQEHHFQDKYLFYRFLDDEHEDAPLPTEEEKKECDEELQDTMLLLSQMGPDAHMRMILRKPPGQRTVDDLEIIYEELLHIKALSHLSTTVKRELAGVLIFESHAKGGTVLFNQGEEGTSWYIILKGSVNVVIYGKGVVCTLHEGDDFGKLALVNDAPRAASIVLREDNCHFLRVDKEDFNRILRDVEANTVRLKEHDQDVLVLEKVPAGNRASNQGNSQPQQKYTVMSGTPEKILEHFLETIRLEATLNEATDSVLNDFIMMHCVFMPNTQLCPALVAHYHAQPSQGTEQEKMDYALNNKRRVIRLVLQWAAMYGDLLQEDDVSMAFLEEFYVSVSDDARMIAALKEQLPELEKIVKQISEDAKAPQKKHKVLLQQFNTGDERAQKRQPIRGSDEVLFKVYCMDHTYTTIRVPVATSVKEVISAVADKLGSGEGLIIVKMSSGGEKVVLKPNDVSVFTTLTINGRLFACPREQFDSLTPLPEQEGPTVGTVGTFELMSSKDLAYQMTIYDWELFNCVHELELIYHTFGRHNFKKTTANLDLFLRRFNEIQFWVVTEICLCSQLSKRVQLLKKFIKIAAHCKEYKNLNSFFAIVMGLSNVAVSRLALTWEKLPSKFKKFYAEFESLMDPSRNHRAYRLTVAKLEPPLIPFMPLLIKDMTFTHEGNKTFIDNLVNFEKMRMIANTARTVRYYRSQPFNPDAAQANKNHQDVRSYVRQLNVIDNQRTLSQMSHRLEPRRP

Turning to `O=C(O)c1[nH]c2ccccc2c1C(c1cc(Cl)cc([N+](=O)[O-])c1O)c1c(C(=O)O)[nH]c2ccccc12`, the Potency in test [1] is 37.9 µM (active). Also, the Potency result in test [2], in test [3], in test [4] and in test [5] was “inactive” each time.

For the molecule `COc1cccc(C2=NN(C(=O)c3ccco3)C(O)(C(F)(F)F)C2)c1` (stereo not given), the Potency entry in test [1], in test [2] and in test [4] was “inactive” each time. The activation in test [3] was 1.71% [at 17.1 µM, percent relative to cAMP agonist control]. Also, the activity change, negative = inhibition in test [5] was -10.8% [at 30.8 µM].

Regarding `Cc1ncc(CO)c(/C=N/NC(=O)c2cc(Br)ccc2O)c1O`, the Potency result in test [1], in test [2] and in test [4] was “inactive” in each case. The activation in test [3] is 0% [at 17.1 µM, percent relative to cAMP agonist control]. Further, in test [5], the activity change, negative = inhibition is -9.07% [at 30.8 µM].

On to `O=C(CSc1nnc(SCc2ccccc2)s1)N/N=C/C=C/c1ccco1`, for which the Potency in test [1] is 12.6 µM (active). The Potency result in test [2] and in test [4] was “inactive” in each case. Further, in test [3], the activation was 3.41% [at 17.1 µM, percent relative to cAMP agonist control]. The activity change, negative = inhibition in test [5] was -6.93% [at 30.8 µM].

For `CC(=O)NCCn1c(C)cc2ccccc21`, the Potency result in test [1], in test [2] and in test [4] was “inactive” throughout. Also, the activation in test [3] is 5.87% [at 17.1 µM, percent relative to cAMP agonist control]. For the same molecule, the activity change, negative = inhibition in test [5] was -13.2% [at 30.8 µM].

Consider `Cc1cnc(C(=O)N(c2ccc(N3CCOCC3)cc2)C2C(=O)Nc3ccccc3N=C2c2ccc(F)cc2)cn1` (stereo not given), for which the Potency result in test [1], in test [2], in test [3], in test [4] and in test [5] was “inactive” throughout.

For `NS(=O)(=O)c1ccc(NC2=CC(=O)C(=O)c3ccccc32)cc1`, the values for the Potency in test [1] and in test [4] were 26.9 µM (active) and 84.9 µM (active), respectively. The Potency entry in test [2], in test [3] and in test [5] was “inactive” each time.

Consider `Cc1ccccc1OCCC(=O)OCC(=O)NC1CCCCC1`, for which the Potency result in test [1], in test [2] and in test [4] was “inactive” each time. In addition, the activation in test [3] is 3.43% [at 17.1 µM, percent relative to cAMP agonist control]. Also, in test [5], the activity change, negative = inhibition is 6.94% [at 30.8 µM].

As for `Cc1nn(CSc2c(F)c(F)c(F)c(F)c2F)c(C)c1[N+](=O)[O-]`, the Potency entry in test [1], in test [2] and in test [4] was “inactive” throughout. In addition, the activation in test [3] was 0.798% [at 17.1 µM, percent relative to cAMP agonist control]. Also, the activity change, negative = inhibition in test [5] was -18.4% [at 30.8 µM].

Consider `CC(C)c1ccc(C2NC(=O)c3c(sc4c3CCN(C)C4)N2)cc1` (stereo not given), for which the Potency result in test [1], in test [2], in test [3], in test [4] and in test [5] was “inactive” in each case.

In the case of `Nc1ccc2c3c(cccc13)-c1ccccc1-2`, the Potency entry in test [1], in test [4] and in test [5] was “inactive” throughout. Also, the Potency in test [2] and in test [3] was 100 µM (active) each time.

Take `CCn1c(C)nc2cc(C(=O)N/N=C(\C)c3ccccc3O)ccc21`: the Potency in test [1] is 7.08 µM (active). For the same molecule, the Potency entry in test [2] and in test [4] was “inactive” each time. Besides, in test [3], the activation was 0.106% [at 17.1 µM, percent relative to cAMP agonist control]. Also, the activity change, negative = inhibition in test [5] is -28% [at 30.8 µM].

As to `CCN1/C(=C/C(C)=C/c2sc3ccccc3[n+]2CC)Sc2ccccc21`, the Potency in test [1] is 50.1 µM (active). For the same molecule, the Potency result in test [2] and in test [4] was “inactive” throughout. In test [3], the activation is 8.04% [at 17.1 µM, percent relative to cAMP agonist control]. In test [5], the activity change, negative = inhibition was 12.4% [at 30.8 µM].

Take `COc1ccc(S(=O)(=O)N2CCOC23CCN(S(=O)(=O)c2ccc(F)cc2C)CC3)cc1`: the Potency entry in test [1], in test [2], in test [3], in test [4] and in test [5] was “inactive” throughout.

On to `CCCOc1c(OC)cccc1C1CC(=O)Nc2cc(OC)c(OC)c(OC)c21` (stereo not given), for which the Potency result in test [1], in test [2], in test [3], in test [4] and in test [5] was “inactive” in each case.

Consider `CCCC(C(=O)Nc1ccc(C)c(S(=O)(=O)N2CCOCC2)c1)c1ccccc1` (stereo not given), for which the Potency entry in test [1], in test [2] and in test [4] was “inactive” in each case. Moreover, in test [3], the activation was 4.3% [at 17.1 µM, percent relative to cAMP agonist control]. Further, the activity change, negative = inhibition in test [5] was -29.6% [at 30.8 µM].

In the case of `O=C(OCC(=O)N1CCCC1=O)c1cc(Cl)ccc1O`, the Potency result in test [1], in test [2], in test [3], in test [4] and in test [5] was “inactive” each time.

In the case of `Cc1cc(=O)n(Cc2cccc(Cl)c2)c2c1c(C)nn2C`, the Potency result in test [1], in test [2], in test [3], in test [4] and in test [5] was “inactive” throughout.

As for `Cc1ccc(S(=O)(=O)Nc2cc(=O)[nH]c(SCC(=O)Nc3cccc(C)c3)n2)cc1`, the Potency entry in test [1], in test [2] and in test [4] was “inactive” in each case. The activation in test [3] was 4.73% [at 17.1 µM, percent relative to cAMP agonist control]. Further, the activity change, negative = inhibition in test [5] is -4.46% [at 30.8 µM].

Regarding `COC(=O)c1cc2sc(C)cc2n1Cc1ccccc1`, the Potency entry in test [1], in test [2], in test [3], in test [4] and in test [5] was “inactive” each time.

Take `Cc1nn(CCc2nn[nH]n2)c2nc(-c3ccc(C4CCCCC4)cc3)cc(C(F)(F)F)c12`: the Potency in test [1] is 21.3 µM (active). In addition, the Potency result in test [2], in test [3], in test [4] and in test [5] was “inactive” each time.

Regarding `Cc1ccc(NC(=O)C2CCCN2S(=O)(=O)c2cccc3nsnc23)c(Br)c1` (stereo not given), the Potency result in test [1], in test [2], in test [3] and in test [5] was “inactive” each time. In addition, the outcome in test [4] is “inactive [at 12.7 µM]”.

`Cc1ccc(N(Cc2cccs2)C(=O)c2ccccc2)cc1`: the Potency result in test [1], in test [2], in test [3], in test [4] and in test [5] was “inactive” throughout.
